Results from PubChem BioAssay (EPA / NIEHS).
Inconclusive results are not listed. The source made the active and inactive calls. The calls were made as follows, unless noted: active = hit-call score of the fitted dose curve at least 0.9, where 1 is the maximum; inactive = score below 0.9.

How the values were obtained:
[1] = biological target: Estrogen receptor (Homo sapiens) (UniProt P03372); assay: CCTE_Deisenroth_AIME_384WELL_LUC_Inactive: CCTE's 384-well Estrogen Receptor Transactivation Assay without AIME metabolic competence (ERTA luciferase; metabolism negative), Deisenroth Lab (AID 2284038; active = hit-call score of the fitted dose curve at least 0.9, where 1 is the maximum;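 also: VM7Luc4E2 breast cells given medium preincubated 2 h with S9-free microspheres; hits raise estrogen receptor luciferase signal so potencies reflect agonists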)
Procedure, shortened: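 Chemicals (10-point series, 0.002 - 200 uM) were incubated 2 hours with alginate-water microsphere lids lacking S9, then the conditioned medium was transferred to VM7Luc4E2 breast cells for 24 hour. Luciferase induction was read by bioluminescence, fitted upward relative to 17beta-estradiol.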

[2] = CCTE_Shafer_MEA_dev_active_electrodes_number: CCTE's Neural Network Formation Assay for Number of Active Electrodes, Shafer Lab (AID 2284040; active = hit-call score of the fitted dose curve at least 0.9, where 1 is the maximum)
Procedure, shortened: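 Rat cortical primary cultures, 1.5 x 10^5 cells/well, PEI-coated MEA, laminin drop. Continuous exposure DIV 0–12; full media/compound change DIV 5, 9. Readout: electrodes with mean firing ≥5 spikes/min; AUC across days; loss vs DMSO.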

[3] = CCTE_Shafer_MEA_dev_burst_rate: CCTE's Neural Network Formation Assay for Burst Rate, Shafer Lab (AID 2284042)
Procedure, shortened: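 Primary rat cortical neurons on PEI-coated 48-well MEA plates (laminin added with cells at plating) (16 electrodes/well), exposed from plating to day 12, dosing renewed at DIV 5 and 9. Burst rate averaged over active electrodes, recorded DIV 5, 7, 9, 12, summarized as AUC; loss versus DMSO.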

[4] = CCTE_Shafer_MEA_dev_bursting_electrodes_number: CCTE's Neural Network Formation Assay for Number of Bursting Electrodes, Shafer Lab (AID 2284043; active = hit-call score of the fitted dose curve at least 0.9, where 1 is the maximum)
Procedure, shortened: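 Primary rat cortical neurons plated on 16-electrode MEA wells, exposed from day 0 with compound renewed at DIV 5 and 9. Electrodes bursting ≥1 burst per 2 min counted on days 5, 7, 9 and 12; trapezoidal AUC across days, fitted for loss versus DMSO.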

[5] = CCTE_Shafer_MEA_dev_per_burst_interspike_interval: CCTE's Neural Network Formation Assay for Burst Interspike Interval, Shafer Lab (AID 2284044);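 also: mean spike spacing inside bursts as AUC over recordings on days 5 7 9 12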
Procedure, shortened: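 Spontaneous activity of maturing rat cortical networks is recorded on DIV 5, 7, 9 and 12 under chronic compound exposure beginning at plating. Endpoint: burst interspike interval well-mean, collapsed into trapezoidal AUC and fitted in the negative direction relative to DMSO.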

[6] = CCTE_Shafer_MEA_dev_burst_duration_mean: CCTE's Neural Network Formation Assay for Mean Burst Duration, Shafer Lab (AID 2284045)
Experimental: CCTE_Shafer_MEA_dev assay is conducted using Axion Biosystems 48 well microelectrode array (MEA) plates and Maestro recording system. Each well of the MEA plate contains a grid of 16 microelectrodes embedded in the culture surface. Electrically active cells, such as neurons, can be cultured over the electrodes, and electrical activity in these cells can be recorded extracellularly. The spontaneous firing of neurons is captured from each electrode on a microsecond timescale providing both temporally and spatially precise data. […] The CCTE_Shafer_MEA_dev assay uses primary cultures of rat cortical neurons. Recordings are made on days post-plating 5, 7, 9 and 12. As these cultures mature over time, neural networks develop functional activity and form cohesive networks in which electrical activity can be highly coordinated. CCTE_Shafer_MEA_dev_burst_duration_mean is 1 of 19 assay components of the CCTE_Shafer_MEA_dev assay. It measures the average time interval from the first spike (action potential firing) to the last spike in a singe-electrode burst (temporally-clustered group of spikes) during a recording in a microelectrode array (MEA) using Axion Biosystems Maestro 768 channel amplifier with the AxIS adaptive spike detector. The mean burst duration is averaged across the actively bursting electrodes to report a well-mean value. To collapse across multiple recordings made on days post-plating 5, 7, 9 and 12, the trapezoidal area-under-the-curve of the component is calculated.Data from the assay component CCTE_Shafer_MEA_dev_burst_duration_mean was analyzed into 1 assay endpoint. This assay endpoint, CCTE_Shafer_MEA_dev_burst_duration_mean, was analyzed in the negative analysis fitting direction relative to DMSO as the negative control and baseline of activity. Using a type of functional reporter, gain or loss-of-signal activity can be used to understand electrical activity.
On the day prior to culture, each well was coated thoroughly with 150 uL of 0.05% polyethyleneimine (PEI, Sigma Cat P3143) in 50 mM HEPES (Sigma Cat H7523) at a pH of 8. The plate was incubated at 37C for one hour. PEI was rinsed out with 500 uL of sterile water three times. Plates were stored at 4C until the day of culture. This culture was plated at a seeding density of 1.5 x 10^5 cells/well on a 48-well MEA plate, prepared as described above. Cells were administered via a 25 uL media/laminin ([…]; Sigma Cat L2020-1MG) drop directly onto the microelectrode array, as adding the cells with the laminin results in better attachment than pre-coating with laminin. After 2 hours, an additional 475 uL of cortical media was added and the cells returned to the incubator. Exposure starts at day 0 of plating and is continued over twelve days of network development until the experiment is terminated. Cells are fed with fresh medium on DIV 5 and 9, following the recordings on those days. The entire volume of media in the well is exchanged and any vehicle or compound treatment is renewed. Complete details are found in OP-NHEERL/ISTD/SBB/TJS/2015-03-r0 (available on request, email shafer.tim@epa.gov). Measurement of the electrical activity is non-invasive, and recordings can be made from the same plate over multiple different days of the culture. In cortical neurons, this allows for the measurement of extracellular action potentials over the period during which networks form in the MEA plate.

[7] = CCTE_Shafer_MEA_dev_interburst_interval_mean: CCTE's Neural Network Formation Assay for Mean Interburst Interval, Shafer Lab (AID 2284046);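 also: well-mean interburst interval of bursting electrodes as AUC over four recording days; curve fitted for decrease in interburst interval relative to DMSO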
Procedure, shortened: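 Recordings on days 5, 7, 9 and 12 give well-mean interburst interval across actively bursting electrodes, summarized as area under the curve. Cultures: rat cortical neurons, continuous exposure from day 0, compound renewed at feeds; decrease analyzed versus DMSO.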

[8] = CCTE_Shafer_MEA_dev_inter_network_spike_interval_mean: CCTE's Neural Network Formation Assay for Mean Inter-network Spike Interval, Shafer Lab (AID 2284047)
Procedure, shortened: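 Primary rat cortical neurons on 16-electrode MEA wells, exposed from plating day 0 through DIV 12, compound renewed at DIV 5 and 9 media changes. Mean interval between network-spike peaks recorded DIV 5, 7, 9, 12; collapsed as trapezoidal AUC, fitted downward versus DMSO.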

[9] = CCTE_Shafer_MEA_dev_network_spike_number: CCTE's Neural Network Formation Assay for Number of Network Spikes, Shafer Lab (AID 2284048)
Procedure, shortened: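 Primary rat cortical neurons on PEI/laminin 48-well MEA plates, dosed from plating day 0 for 12 days, renewed at DIV 5 and 9. Network spike counts recorded DIV 5, 7, 9, 12, collapsed as trapezoidal AUC; DMSO baseline.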

[10] = CCTE_Shafer_MEA_dev_network_spike_peak: CCTE's Neural Network Formation Assay for Mean Number of Electrodes in Network Spike, Shafer Lab (AID 2284049)
Procedure, shortened: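 Network-spike peak electrode count from recordings on days 5, 7, 9 and 12 was combined as trapezoidal area under the curve. Rat cortical cultures were treated continuously from plating, with compound renewed at each feed (DIV 5, 9); fits versus DMSO.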

Measured: AC50

Chain of Estrogen receptor (Homo sapiens) (P03372 whole entry, looked up): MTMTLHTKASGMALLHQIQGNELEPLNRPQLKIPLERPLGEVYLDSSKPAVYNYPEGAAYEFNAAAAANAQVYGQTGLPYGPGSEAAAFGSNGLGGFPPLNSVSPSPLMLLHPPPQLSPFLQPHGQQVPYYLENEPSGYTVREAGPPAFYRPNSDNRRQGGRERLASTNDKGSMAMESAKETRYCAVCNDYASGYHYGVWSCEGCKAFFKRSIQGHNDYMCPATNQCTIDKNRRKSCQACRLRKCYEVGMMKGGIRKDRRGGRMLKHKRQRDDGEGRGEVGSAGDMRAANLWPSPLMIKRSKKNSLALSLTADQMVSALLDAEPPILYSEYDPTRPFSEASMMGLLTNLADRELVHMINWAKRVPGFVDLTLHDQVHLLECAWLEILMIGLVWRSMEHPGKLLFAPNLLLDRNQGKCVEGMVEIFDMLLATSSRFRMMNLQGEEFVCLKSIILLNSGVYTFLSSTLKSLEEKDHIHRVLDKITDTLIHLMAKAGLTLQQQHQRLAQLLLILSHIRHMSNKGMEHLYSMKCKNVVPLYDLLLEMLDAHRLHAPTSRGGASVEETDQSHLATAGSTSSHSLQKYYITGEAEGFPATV

OC12N=C(c3ccccc3)SC1Cc1cc(Cl)ccc12 (centres undefined)
inactive: [1]

O=C1O[C@H]([C@@H](O)CO)C(O)=C1O
not listed: [1]
inactive: all other assays above

CC(C)(c1cc(Br)c(O)c(Br)c1)c1cc(Br)c(O)c(Br)c1
not listed: [1]
inactive: all other assays above

CCCCCCCCOC(=O)c1cc(O)c(O)c(O)c1
inactive: [1]

CN1C(=O)CC[C@H]1c1cccnc1
not listed: [1]
inactive: all other assays above

O=C(Nc1ccc(Cl)cc1)Nc1ccc(Cl)c(Cl)c1
inactive: [1]

O=c1[nH]sc2ccccc12
inactive: [1]

O=C(O)Cn1c(=O)n(Cc2ccc(Br)cc2F)c(=O)c2ccc(Cl)cc21
active: [1] 106 µM

Cc1cn([C@H]2C[C@H](N=[N+]=[N-])[C@@H](CO)O2)c(=O)[nH]c1=O
inactive: [1]

CCCOC(=O)c1cc(O)c(O)c(O)c1
active: [1] 43.6 µM
